{"source": "PubChem BioAssay", "note": "Unmarked numbers belong to inactive results. The rule behind the calls is not given here.", "data": [{"target": "Pantothenate synthetase (Mycobacterium tuberculosis (strain ATCC 25618 / H37Rv)) (UniProt P9WIL5)", "sequence (P9WIL5 whole entry, looked up)": "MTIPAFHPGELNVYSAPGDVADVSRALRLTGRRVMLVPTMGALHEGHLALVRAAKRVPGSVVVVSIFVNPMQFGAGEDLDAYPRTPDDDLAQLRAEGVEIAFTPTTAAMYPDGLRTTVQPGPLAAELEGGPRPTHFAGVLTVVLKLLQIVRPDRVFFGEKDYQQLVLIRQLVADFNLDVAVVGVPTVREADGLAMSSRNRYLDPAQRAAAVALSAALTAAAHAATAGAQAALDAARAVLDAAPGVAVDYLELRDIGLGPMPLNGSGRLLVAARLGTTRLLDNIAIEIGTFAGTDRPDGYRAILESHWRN", "assay": "Recombinant Mtb pantothenate synthetase (PanC) inhibitors, coupled enzyme, confirmatory (AID 375);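 note: 0% = full reaction with vehicle and 100% = no enzyme background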", "conditions": "coupled enzyme assay; at 10 µM, active compounds read high", "units": {"inhibition": "%"}, "values": [{"smiles": "Cc1ccc(N(CC2=NCCN2)c2cccc(O)c2)cc1", "inhibition": 1}, {"smiles": "Cc1cccc2cc(CN(CC3CCCO3)C(=O)c3cnccn3)c(=O)[nH]c12", "note": "(stereo not drawn)", "inhibition": 0}, {"smiles": "CC1(C)CC(=O)C2=C(C1)N(CC1CCCO1)C(=O)C2(O)C(F)(F)F", "note": "(stereo not drawn)", "inhibition": 0}, {"smiles": "O=C(CSc1ncnc2c1oc1ccccc12)Nc1ccccc1C(F)(F)F", "inhibition": 0}, {"smiles": "Cc1csc(SCc2nc3sc4c(c3c(=O)[nH]2)CCC4)n1", "inhibition": 0}, {"smiles": "CC1Cc2ccccc2N1C(=O)COC(=O)Cn1nnc(-c2ccccc2)n1", "note": "(stereo not drawn)", "inhibition": 13}, {"smiles": "CCCNC(=O)c1cc(-c2ccco2)on1", "inhibition": 2}, {"smiles": "CCOC(=O)N1CCN(C(=O)C2CC(=O)N(Cc3ccc(OC)cc3)C2)CC1", "note": "(stereo not drawn)", "inhibition": 3}, {"smiles": "CCOC(=O)c1sc2ncn(/N=C/N(C)C)c(=O)c2c1C", "inhibition": 8}, {"smiles": "CCc1ccccc1OCCCCCNCCO", "inhibition": 3}, {"smiles": "CC(=O)N1c2c(cc(Br)cc2S(=O)(=O)NCC2COc3ccccc3O2)CC1C", "note": "(stereo not drawn)", "inhibition": 2}, {"smiles": "CN(C)C(=O)CN(C)S(=O)(=O)c1ccc(Cl)cc1", "inhibition": 0}, {"smiles": "Nc1nc2n(n1)C(c1c(F)cccc1Cl)CC(c1ccc(F)cc1)N2", "note": "(stereo not drawn)", "inhibition": 1}, {"smiles": "Cc1cccc(-n2c(O)c(C=Nc3ccccc3N)c(=O)[nH]c2=O)c1", "inhibition": 0}, {"smiles": "CCCN1C=CC(=C2C(=O)c3ccccc3C2=O)C=C1", "inhibition": 0}, {"smiles": "O=C(NCc1cccnc1)c1ccccc1Br", "inhibition": 7}, {"smiles": "NC(=O)c1cc(-c2ccccc2)nc(Oc2ccccc2)n1", "inhibition": 1}, {"smiles": "O=C(CSc1nnnn1-c1ccccc1Cl)Nc1ccc2c(c1)OCCO2", "inhibition": 8}]}]}
